We go through 40 molecules from PubChem BioAssay (NCI).

The structures appear in SMILES notation. The panel holds about 79,000 compounds, 15% with a hit somewhere; the sample as a whole holds those more often. Values without a mark were called inactive. Active and inactive are the calls of the source. Rule as the data show it: active = growth inhibition above about 70%; inactive = the rest.

The first assay in a line: NCI Yeast Anticancer Drug Screen. Data for the rad50 strain (AID 155).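 Also: 0% = growth of vehicle-only cultures of the same strain.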 The following applies: S. cerevisiae rad50 strain growth inhibition; at 50.0 µM; hits give high values. The method, boiled down: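 Inhibition values express reduced yeast growth in compound-treated cultures relative to vehicle-treated controls.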
In the case of `Cc1cn(C)c2c1-c1c(cnn1-c1ccccc1)CC2`, the growth inhibition is 15.6%.

With `C[n+]1nc2ccccc2c(=Nc2ccccc2[N+](=O)[O-])[n-]1`, the growth inhibition is 10.3%.

As for `O=S(=O)(c1ccccc1)N1CCCCC1`, the growth inhibition is -23.3%.

Take `CCN(CC)Cc1cc(Nc2nc(/C=C/c3ccccc3)nc3ccccc23)ccc1O`: the growth inhibition was 4.05%.

For `S=C1N=C2c3ccccc3C2C(=S)S1` (stereo not given), the growth inhibition was -4.8%.

In the case of `O=Cc1c2cnc(c1O)CSCCCCSC2`, the growth inhibition is -9.2%.

In the case of `NC(=O)c1csc(NC2OC(CO)C(O)C(O)C2O)n1` (stereo not given), the growth inhibition was 23.1%.

Consider `O=[N+]([O-])c1ccc(N=Nc2c(O)[nH]c3ccc(Br)cc23)c([N+](=O)[O-])c1`, for which the growth inhibition was 9.75%.

With `CCN(CC)Cc1cc(N)cc(N=Nc2ccc3c(c2)c2ccccc2n3CC)c1O`, the growth inhibition was 29.2%.

Regarding `O=C(Nc1cccnc1)c1ccc([N+](=O)[O-])s1`, the growth inhibition was 11.1%.

As for `CC1=NN(c2nc(N)nc(CCl)n2)CC1`, the growth inhibition was 11.1%.

Consider `Clc1cc(Cl)c2ccc3c(Cl)cc(Cl)c4ccc1c2c43`, for which the growth inhibition is -18.6%.

As to `CC(C)CCCC(C)C1CCC2C(CC(=O)O)C(C3(C)CCC(O)CC3=O)CCC2(C)C1` (stereo not given), the growth inhibition was 23.9%.

Turning to `[Cl][Pt+2][Cl].[NH-]c1ccccc1F.[NH-]c1ccccc1F`, the growth inhibition was 11.2%.

Take `COc1cc([N+](=O)[O-])ccc1NC(=O)C(Br)C(Br)C(=O)O` (stereo not given): the growth inhibition was -6.6%.

`Cc1cccc(C=NC23CC4CC(CC(C4)C2)C3)c1`: the growth inhibition was -30.4%.

In the case of `CC[P+](C)(Cc1ccccc1)c1ccccc1` (stereo not given), the growth inhibition was -0.75%.

Consider `CC(C)N=C(c1ccccc1)N(O)c1ccccc1`, for which the growth inhibition is -0.4%.

As to `Cc1cccc(N=Nc2c(C)nc(N)nc2C)c1C`, the growth inhibition was 4.35%.

Consider `COc1ccc(NC(=O)N2CC3CCN2CC3)cc1`, for which the growth inhibition was -7.95%.

Take `Cn1c(=O)c2c(nc(OCC[N+](C)(C)C)n2C)n(C)c1=O`: the growth inhibition was 5%.

Take `CCCNC(=O)c1cccc2c1-c1ccccc1C2=O`: the growth inhibition was -0.55%.

For the molecule `CN(C)CCC1(C2=CCCC2)CC/C(=C\c2ccc3c(c2)OCO3)C1=O` (stereo not given), the growth inhibition is 4.85%.

Take `C/C(CCc1cnc2ccccc2c1)=N/NC(N)=O`: the growth inhibition is 69.2%.

With `C=C[C@@]1(C)CC2CC[C@]3(C)C(C)=CC(=O)CC3[C@]2(C)CC1O` (stereo not given in full), the growth inhibition is 6.9%.

With `Cc1cc2c(c3oc(C4(C)OC4C4OC4C)cc(=O)c13)C(=O)c1c(O)c(C3CC(C)(N(C)C)C(O)C(C)O3)cc(C3CC(N(C)C)C(O)C(C)O3)c1C2=O` (stereo not given), the growth inhibition is 88.6% (active).

For the molecule `Cc1nc(NS(=O)(=O)c2ccc(N)cc2)nc(C)c1Br`, the growth inhibition is -9.75%.

Turning to `N#C/C(=C\c1ccc2c(c1)OCO2)C(=O)N/N=C/c1ccc2c(c1)OCO2`, the growth inhibition is 4.6%.

In the case of `Fc1ccc(NC(=S)Nc2ccccn2)cc1`, the growth inhibition was 4.05%.

With `OCC(O)C(O)C(O)CN=Cc1ccccc1O` (stereo not given), the growth inhibition is -7.45%.

Turning to `Clc1ccc(/C=C2\c3ccccc3-c3nc4ccccc4nc32)cc1`, the growth inhibition is -6.7%.

`CN1C(=O)N/C(=C\c2ccc(S(=O)(=O)N/N=C\C(O)C(O)C(O)CO)cc2)C1=O` (stereo not given): the growth inhibition is -25.4%.

Regarding `O=C(O)Cc1ccc(-c2ccccc2)cc1`, the growth inhibition was 29.1%.

Regarding `CCOC(=O)C1C(C)=CC(=O)CC1C` (stereo not given), the growth inhibition is 19.8%.

On to `N#Cc1c(-c2ccccc2)cc(-c2cccs2)c(C#N)c1N`, for which the growth inhibition is 4.35%.

For the molecule `CCc1ccc2[nH]nc(CCC(=O)O)c(=O)c2c1`, the growth inhibition was -1.5%.

`CCN(CC)C(=S)SCCC(N)=O`: the growth inhibition was -12.4%.

For `CCCCNC(=S)SSSSC(=S)NCCCC`, the growth inhibition is -8.45%.

As to `CC1=NN(C(=O)CC(=O)Nc2ccccc2C)C(=O)C1N=Nc1ccc(S(=O)(=O)c2ccc(N=NC3C(=O)N(C(=O)CC(=O)Nc4ccccc4C)N=C3C)cc2)cc1` (stereo not given), the growth inhibition was 41.6%.

As to `Cc1ccc(-n2cc(-c3ccc(Cl)cc3)c3c2N=CN2NC(c4ccco4)=NC32)cc1` (stereo not given), the growth inhibition was 5.1%.

A further assay can be described thus: NCI Yeast Anticancer Drug Screen. Data for the mec2-1 strain (AID 157). The following applies: S. cerevisiae mec2-1 strain, at 50.0 µM, hits give high values. The method, boiled down:
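Readout is yeast growth inhibition, normalised to vehicle-treated controls, in the mec2-1 strain exposed to compound.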
`Cc1cn(C)c2c1-c1c(cnn1-c1ccccc1)CC2`: the growth inhibition was 3.75%.

Regarding `C[n+]1nc2ccccc2c(=Nc2ccccc2[N+](=O)[O-])[n-]1`, the growth inhibition is -2.35%.

As for `O=S(=O)(c1ccccc1)N1CCCCC1`, the growth inhibition is 5.05%.

Take `CCN(CC)Cc1cc(Nc2nc(/C=C/c3ccccc3)nc3ccccc23)ccc1O`: the growth inhibition is -37.5%.

`S=C1N=C2c3ccccc3C2C(=S)S1` (stereo not given): the growth inhibition is -12.8%.

On to `O=Cc1c2cnc(c1O)CSCCCCSC2`, for which the growth inhibition was -3.8%.

`NC(=O)c1csc(NC2OC(CO)C(O)C(O)C2O)n1` (stereo not given): the growth inhibition was -8.8%.

As to `O=[N+]([O-])c1ccc(N=Nc2c(O)[nH]c3ccc(Br)cc23)c([N+](=O)[O-])c1`, the growth inhibition was -21.2%.

`CCN(CC)Cc1cc(N)cc(N=Nc2ccc3c(c2)c2ccccc2n3CC)c1O`: the growth inhibition was 0%.

As to `O=C(Nc1cccnc1)c1ccc([N+](=O)[O-])s1`, the growth inhibition is 0.6%.

As for `CC1=NN(c2nc(N)nc(CCl)n2)CC1`, the growth inhibition is 6.35%.

As to `Clc1cc(Cl)c2ccc3c(Cl)cc(Cl)c4ccc1c2c43`, the growth inhibition is -33.3%.

On to `CC(C)CCCC(C)C1CCC2C(CC(=O)O)C(C3(C)CCC(O)CC3=O)CCC2(C)C1` (stereo not given), for which the growth inhibition was 27.1%.

`[Cl][Pt+2][Cl].[NH-]c1ccccc1F.[NH-]c1ccccc1F`: the growth inhibition is 32.9%.

Take `COc1cc([N+](=O)[O-])ccc1NC(=O)C(Br)C(Br)C(=O)O` (stereo not given): the growth inhibition is 5.15%.

For `Cc1cccc(C=NC23CC4CC(CC(C4)C2)C3)c1`, the growth inhibition was -40.5%.

`CC[P+](C)(Cc1ccccc1)c1ccccc1` (stereo not given): the growth inhibition was 1.6%.

Regarding `CC(C)N=C(c1ccccc1)N(O)c1ccccc1`, the growth inhibition was 3.15%.

Take `Cc1cccc(N=Nc2c(C)nc(N)nc2C)c1C`: the growth inhibition was 6.55%.

`COc1ccc(NC(=O)N2CC3CCN2CC3)cc1`: the growth inhibition was -10.8%.

`Cn1c(=O)c2c(nc(OCC[N+](C)(C)C)n2C)n(C)c1=O`: the growth inhibition is 11.8%.

With `CCCNC(=O)c1cccc2c1-c1ccccc1C2=O`, the growth inhibition is 3.85%.

For the molecule `CN(C)CCC1(C2=CCCC2)CC/C(=C\c2ccc3c(c2)OCO3)C1=O` (stereo not given), the growth inhibition is -13.7%.

On to `C/C(CCc1cnc2ccccc2c1)=N/NC(N)=O`, for which the growth inhibition was 27.5%.

As for `C=C[C@@]1(C)CC2CC[C@]3(C)C(C)=CC(=O)CC3[C@]2(C)CC1O` (stereo not given in full), the growth inhibition was 3.3%.

Take `Cc1cc2c(c3oc(C4(C)OC4C4OC4C)cc(=O)c13)C(=O)c1c(O)c(C3CC(C)(N(C)C)C(O)C(C)O3)cc(C3CC(N(C)C)C(O)C(C)O3)c1C2=O` (stereo not given): the growth inhibition is 92.2% (active).

In the case of `Cc1nc(NS(=O)(=O)c2ccc(N)cc2)nc(C)c1Br`, the growth inhibition was -9.55%.

Take `N#C/C(=C\c1ccc2c(c1)OCO2)C(=O)N/N=C/c1ccc2c(c1)OCO2`: the growth inhibition was 17.3%.

As to `Fc1ccc(NC(=S)Nc2ccccn2)cc1`, the growth inhibition is -6.4%.

Regarding `OCC(O)C(O)C(O)CN=Cc1ccccc1O` (stereo not given), the growth inhibition was -2.25%.

For `Clc1ccc(/C=C2\c3ccccc3-c3nc4ccccc4nc32)cc1`, the growth inhibition was -8.05%.

Consider `CN1C(=O)N/C(=C\c2ccc(S(=O)(=O)N/N=C\C(O)C(O)C(O)CO)cc2)C1=O` (stereo not given), for which the growth inhibition is -15%.

For `O=C(O)Cc1ccc(-c2ccccc2)cc1`, the growth inhibition is 23.6%.

As to `CCOC(=O)C1C(C)=CC(=O)CC1C` (stereo not given), the growth inhibition is 1.65%.

With `N#Cc1c(-c2ccccc2)cc(-c2cccs2)c(C#N)c1N`, the growth inhibition was 4%.

Turning to `CCc1ccc2[nH]nc(CCC(=O)O)c(=O)c2c1`, the growth inhibition is -4.7%.

Consider `CCN(CC)C(=S)SCCC(N)=O`, for which the growth inhibition was -13.8%.

Turning to `CCCCNC(=S)SSSSC(=S)NCCCC`, the growth inhibition is -14%.

Regarding `CC1=NN(C(=O)CC(=O)Nc2ccccc2C)C(=O)C1N=Nc1ccc(S(=O)(=O)c2ccc(N=NC3C(=O)N(C(=O)CC(=O)Nc4ccccc4C)N=C3C)cc2)cc1` (stereo not given), the growth inhibition is 14.5%.

Turning to `Cc1ccc(-n2cc(-c3ccc(Cl)cc3)c3c2N=CN2NC(c4ccco4)=NC32)cc1` (stereo not given), the growth inhibition is 14.8%.
